The text below walks through data of PubChem BioAssay.

The nature of assay [1]: inhibitors of TNFa-induced NFkB p65 translocation, primary screen, imaging, HUVEC, MLSMR starter and 10KST1 sets (AID 438;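 active = inhibition above 20% together with a positive visual image hit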;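 also: compound added about 3h40 before a 20 min TNFalpha stimulation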;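 as to inhibition: signal is the nuclear over cytoplasmic p65 intensity ratio per well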). Conditions: HUVEC TNFa-induced p65 nuclear translocation; cell count: measured here: nuclei count (cytotoxicity indicator), at 2.08 µM; inhibition: at 2 µM, stronger effect = higher value, 0% TNFa-plus-vehicle, 100% no-TNFa wells.
Assay [2] in a line: inhibitors of mutant huntingtin aggregation, primary screen, imaging, exon1htt(103Q)mCFP cells, high-content imaging (AID 483;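 active = visual image review flags a hit and inhibition of aggregation exceeds 20%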;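 also: compound exposure lasted 3 days before fixation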;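 as to nuclei count: percent of the per-plate median nuclei count of sample wells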). Conditions: exon1htt(103Q)mCFP cell line, aggregate imaging, at 2 µM; inhibition of aggregation: stronger effect = higher value; nuclei count: measured here: cell count, toxicity.
Assay [3] is described as follows: inhibitors of E-selectin induction by TNFa, primary screen, imaging, HUVEC, immunofluorescence, MLSMR starter and 10KST1 sets (AID 487;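 active = visually confirmed hit in the image check and inhibition above 20%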;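 as to inhibition: signal is fraction of cell area covered by stained E-selectin grains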;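 as to nuclei count: 100% = median nuclei count of all wells on the same plate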). Conditions: HUVEC TNFalpha-induced E-selectin immunofluorescence imaging, at 2 µM; inhibition: stronger effect = higher value; nuclei count: measured here: cell number, toxicity.
The target in assay [4] is Voltage-gated potassium channel subunit beta-2 (Rattus norvegicus) (UniProt P62483). Kind of assay: KvBeta enzyme negative modulators, primary screen, biochemical, NADPH fluorescence (AID 622;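 active = fluorescence slope higher than the sample average by over 3 SD, cut at about -0.22 in these data, passing the limit was not always enough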;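 also: slope of raw intensity against log time taken from 70 to 1610 s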). The note with it: recombinant KvBeta, 4-cyanobenzaldehyde reduction, at 10 µM, stronger effect = higher value.
Voltage-gated potassium channel subunit beta-2 (Rattus norvegicus), sequence (P62483 whole entry, looked up): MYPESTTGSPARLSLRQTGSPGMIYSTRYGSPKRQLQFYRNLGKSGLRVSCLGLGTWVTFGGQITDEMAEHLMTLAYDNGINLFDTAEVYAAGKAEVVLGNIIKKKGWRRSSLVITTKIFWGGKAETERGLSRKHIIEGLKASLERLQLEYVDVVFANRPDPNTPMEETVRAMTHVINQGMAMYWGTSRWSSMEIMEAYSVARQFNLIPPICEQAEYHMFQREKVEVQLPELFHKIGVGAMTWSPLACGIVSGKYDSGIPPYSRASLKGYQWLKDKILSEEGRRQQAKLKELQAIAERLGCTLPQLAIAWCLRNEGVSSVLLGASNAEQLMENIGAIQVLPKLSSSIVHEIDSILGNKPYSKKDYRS
Assay [5] has the same target. Kind of assay: KvBeta positive modulators, primary screen, biochemical, NADPH fluorescence (AID 623;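 active = NADPH fluorescence slope more negative than the mean of all samples by about 3 SD, 99.7% confidence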;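 also: fluorescence intensity change per second fitted from 20 to 320 s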). The note with it: Recombinant KvBeta, NADPH fluorescence decrease slope, 10 min; at 10 µM; stronger effect = lower value.
The target of assay [6] is Alpha-2C adrenergic receptor (Homo sapiens) (UniProt P18825). In words: modulators of alpha2C/GIRK thallium flux, primary screen, cell-based, HEK293 alpha2C/GIRK1/2 (AID 624).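 Also: slope of fluorescence ratio to pre-addition baseline per second over 15 to 24 s.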 The note with it: thallium flux BTC fluorescence, at 10 µM, actives lie on both sides.
Alpha-2C adrenergic receptor (Homo sapiens), sequence (P18825 whole entry, looked up): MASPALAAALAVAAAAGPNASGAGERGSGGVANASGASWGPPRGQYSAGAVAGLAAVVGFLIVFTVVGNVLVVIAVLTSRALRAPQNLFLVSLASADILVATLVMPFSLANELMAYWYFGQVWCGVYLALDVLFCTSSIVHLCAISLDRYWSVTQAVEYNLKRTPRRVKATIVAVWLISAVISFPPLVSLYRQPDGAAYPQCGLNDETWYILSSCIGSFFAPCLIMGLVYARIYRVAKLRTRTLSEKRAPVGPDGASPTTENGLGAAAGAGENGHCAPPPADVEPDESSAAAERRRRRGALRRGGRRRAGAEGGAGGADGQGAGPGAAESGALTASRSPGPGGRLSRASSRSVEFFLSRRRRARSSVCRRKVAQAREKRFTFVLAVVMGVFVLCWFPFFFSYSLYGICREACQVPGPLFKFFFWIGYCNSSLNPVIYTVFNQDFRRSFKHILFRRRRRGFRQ
Assay [7] can be described thus: inhibitors of Sendai virus-induced IRF3 signaling, primary screen, TLR/RLR signaling modifier project, cell-based, Sendai virus stimulus, luciferase, 10K MLSCN set (AID 602276;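 active = inhibition at or above 50% at 10 µM; inactive = inhibition below 50%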;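 also: firefly luciferase from ISG56 promoter only with Renilla not read in this screen; 0% = Sendai virus plus DMSO and 100% = medium plus DMSO without virus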). Conditions: HEK293 RL24 IRF3 luciferase reporter, at 10 µM, stronger effect = higher value.
Assay [8] is described as follows: inhibitors of poly I:C-induced TLR3 signaling, primary screen, cell-based, poly I:C stimulus, luciferase, 10K MLSCN set (AID 602277;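 active = inhibition of the reporter signal at or above 50%; inactive = inhibition below 50%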). Conditions: HEK293-TLR3 RL24 IRF3 luciferase reporter, at 10 µM, stronger effect = higher value. Background: Reporter assays use an easily measured gene product as a stand-in for the process of interest.

Active and inactive are the calls of the source.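 The calls were made as follows, unless noted: active = fluorescence slope after compound addition differing from the mean of all screened samples at 99.7% confidence, in either direction; inactive = the rest.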

For `CC1CCCCC1NC(=O)c1nn(C)c(=O)c2ccccc12` (centres undefined), in assay [1], the cell count was found to be 361. Moreover, the inhibition was 0.7% (inactive) in assay [1], 13.7% (inactive) in assay [3], -1.74% (inactive) in assay [7] and 2.78% (inactive) in assay [8]. In addition, the inhibition of aggregation in assay [2] was 0.4% (inactive). Besides, the nuclei count in assay [2] turned out to be 105%; in assay [3], 88.6%. Also, in assay [4], the fluorescence slope is -0.621 (inactive). Besides, the NADPH fluorescence slope in assay [5] was 1.8e-06 (inactive). Besides, the slope in assay [6] is 0.00592 (inactive).

In the case of `CCCCN(CC)CCCNC(=O)c1cc2c(=O)n(C)c3ccccc3c2n1C`, the cell count in assay [1] worked out at 667. The inhibition was 3.3% (inactive) in assay [1], -52.5% (inactive) in assay [3], 27.4% (inactive) in assay [7] and 69.5% (active) in assay [8]. Besides, in assay [2], the inhibition of aggregation was 14.5% (inactive). Besides, the nuclei count in assay [2] worked out at 81.6%; in assay [3], 107%. The fluorescence slope in assay [4] is -0.611 (inactive). The NADPH fluorescence slope in assay [5] is -4.2e-05 (inactive). In addition, the slope in assay [6] was 0.00621 (inactive).

Turning to `O=C(Cn1cc2c(n1)CCCCC2)N1CCc2ccccc21`, the cell count in assay [1] was 708. Also, the inhibition in assay [1] is -3.4% (inactive); in assay [3] it was -102% (inactive); in assay [7], 7.59% (inactive); in assay [8], 34.4% (inactive). Moreover, the inhibition of aggregation in assay [2] was 18.5% (inactive). Also, the nuclei count came out at 103% in assay [2] and 109% in assay [3]. Moreover, the fluorescence slope in assay [4] was -0.52 (inactive). Moreover, the NADPH fluorescence slope in assay [5] was -4.3e-05 (inactive). For the same compound, in assay [6], the slope was 0.00739 (inactive).

Turning to `Cc1ccc(CSC2=NCCN2C(=O)C2CC2)cc1`, the cell count in assay [1] turned out to be 221. The inhibition was -0.8% (inactive) in assay [1], -26.8% (inactive) in assay [3], 11% (inactive) in assay [7] and 11.8% (inactive) in assay [8]. Also, in assay [2], the inhibition of aggregation is 7.2% (inactive). In addition, the figures for the nuclei count in assay [2] and in assay [3] were 100% and 107%, respectively. Moreover, the fluorescence slope in assay [4] was -0.604 (inactive). Besides, the NADPH fluorescence slope in assay [5] is -2e-05 (inactive). In addition, in assay [6], the slope is 0.00584 (inactive).

In the case of `COc1ccc(OC)c(S(=O)(=O)NCCC2=CCCCC2)c1`, the cell count in assay [1] is 677. Moreover, the inhibition in assay [1] was -3.6% (inactive); in assay [3], 16.5% (inactive); in assay [7] it was -1.71% (inactive); in assay [8], 24.3% (inactive). Also, the inhibition of aggregation in assay [2] was -18.8% (inactive). In addition, the nuclei count was determined as 91.5% in assay [2] and 95% in assay [3]. Moreover, the fluorescence slope in assay [4] is -0.486 (inactive). Further, the NADPH fluorescence slope in assay [5] was -4.4e-05 (inactive). In addition, in assay [6], the slope is 0.00446 (inactive).

With `O=C(CN1CCN(c2cccc(Cl)c2)CC1)N1CCCC1`, the cell count in assay [1] amounted to 330. The inhibition was -8.7% (inactive) in assay [1], -69% (inactive) in assay [3], -11.1% (inactive) in assay [7] and -35.4% (inactive) in assay [8]. Besides, the inhibition of aggregation in assay [2] is 19.2% (inactive). Moreover, the nuclei count was found to be 73% in assay [2] and 87.6% in assay [3]. In addition, the fluorescence slope in assay [4] was -0.581 (inactive). The NADPH fluorescence slope in assay [5] was -1.8e-05 (inactive). Besides, the slope in assay [6] was 0.00658 (inactive).

With `C=CCn1c(SCc2ccc(C#N)cc2)nnc1-c1cccc(Cl)c1`, in assay [1], the cell count stood at 397. The inhibition in assay [1] is -11.3% (inactive); in assay [3], -62.4% (inactive); in assay [7], 11.7% (inactive); in assay [8], 35.5% (inactive). Further, in assay [2], the inhibition of aggregation is 10.7% (inactive). Also, the nuclei count was found to be 95.4% in assay [2] and 187% in assay [3]. Moreover, in assay [4], the fluorescence slope is -0.421 (inactive). Besides, in assay [5], the NADPH fluorescence slope was -4.1e-05 (inactive). In addition, the slope in assay [6] is 0.00297 (inactive).

As for `CCCC(=O)Nc1cnc(NC(=O)c2cccc(F)c2)cc1C`, the cell count in assay [1] amounted to 465. The inhibition in assay [1] is 14.1% (inactive); in assay [3] it was 46% (inactive); in assay [7], -24.4% (inactive); in assay [8], -162% (inactive). In addition, the inhibition of aggregation in assay [2] is 6.6% (inactive). Moreover, the nuclei count in assay [2] was 95.6%; in assay [3], 103%. The fluorescence slope in assay [4] is -0.563 (inactive). Also, the NADPH fluorescence slope in assay [5] is 4e-05 (inactive). Further, the slope in assay [6] is 0.00559 (inactive).

Turning to `Cc1cccc(NC(=O)COc2ccc(Br)cc2)n1`, in assay [1], the cell count is 457. Moreover, the inhibition was -12.1% (inactive) in assay [1], 26.7% (inactive) in assay [3], 2.6% (inactive) in assay [7] and -9.96% (inactive) in assay [8]. In assay [2], the inhibition of aggregation was -8.7% (inactive). In addition, the figures for the nuclei count in assay [2] and in assay [3] were 110% and 124%, respectively. Besides, the fluorescence slope in assay [4] is -0.437 (inactive). The NADPH fluorescence slope in assay [5] is 6.5e-05 (inactive). The slope in assay [6] is 0.00667 (inactive).

As for `CCc1ccccc1NC(=O)c1ccoc1C`, the cell count in assay [1] worked out at 399. The inhibition was 2.4% (inactive) in assay [1], -12.3% (inactive) in assay [3], 13.9% (inactive) in assay [7] and 17.6% (inactive) in assay [8]. Besides, in assay [2], the inhibition of aggregation is 0.7% (inactive). For the same compound, the nuclei count in assay [2] stood at 97.9%; in assay [3], 99.5%. The fluorescence slope in assay [4] is -0.493 (inactive). For the same compound, the NADPH fluorescence slope in assay [5] was -5.8e-05 (inactive). For the same compound, the slope in assay [6] was 0.00456 (inactive).

As to `C(=N\c1c(-c2ccccc2)nc2n1CCS2)/c1ccccc1`, the cell count in assay [1] was 594. For the same compound, the inhibition is -22.1% (inactive) in assay [1], 18.8% (inactive) in assay [3], 0.61% (inactive) in assay [7] and 10.6% (inactive) in assay [8]. In addition, in assay [2], the inhibition of aggregation is -0.7% (inactive). For the same compound, the nuclei count in assay [2] turned out to be 86%; in assay [3], 43.9%. In addition, the fluorescence slope in assay [4] is -0.458 (inactive). The NADPH fluorescence slope in assay [5] was -3.7e-05 (inactive). The slope in assay [6] is 0.00231 (inactive).

As for `O=C(Nc1ccccn1)N1CCOCC1`, the cell count in assay [1] stood at 319. Also, the inhibition was 9.3% (inactive) in assay [1], -70.8% (inactive) in assay [3], 1.79% (inactive) in assay [7] and 0.112% (inactive) in assay [8]. The inhibition of aggregation in assay [2] is 10.6% (inactive). Further, the nuclei count in assay [2] was 95.2%; in assay [3], 114%. In addition, the fluorescence slope in assay [4] was -0.303 (inactive). Also, the NADPH fluorescence slope in assay [5] is -5e-05 (inactive). Further, in assay [6], the slope is 0.00596 (inactive).

Regarding `Cn1c(=O)n(CC(=O)OCc2ccccc2)c(=O)c2c1nc1n2CCCN1C1CCCCC1`, in assay [1], the cell count came to 376. The inhibition in assay [1] is 3.2% (inactive); in assay [3] it was 25.3% (inactive); in assay [7], -2.49% (inactive); in assay [8] it was 17.2% (inactive). Besides, the inhibition of aggregation in assay [2] is 0.2% (inactive). The nuclei count was 82.9% in assay [2] and 92% in assay [3]. The fluorescence slope in assay [4] was -0.479 (inactive). For the same compound, the NADPH fluorescence slope in assay [5] was -1.8e-05 (inactive). The slope in assay [6] was 0.00618 (inactive).

`Cc1cc(C)cc(NC(=O)C2CCCN(S(=O)(=O)c3cnc[nH]3)C2)c1` (centres undefined): the cell count in assay [1] is 595. Also, the inhibition in assay [1] was 17.2% (inactive); in assay [3], -30% (inactive); in assay [7] it was 14.1% (inactive); in assay [8], 33.8% (inactive). Moreover, the inhibition of aggregation in assay [2] was -39.1% (inactive). The values for the nuclei count in assay [2] and in assay [3] were 97.1% and 124%, respectively. The fluorescence slope in assay [4] is -0.523 (inactive). Further, the NADPH fluorescence slope in assay [5] was 1.2e-05 (inactive). In addition, the slope in assay [6] is 0.00642 (inactive).

Broadly, the inhibition is the change of the read-out against control, counted positive when it falls.
